Assay results as given in PubChem BioAssay.
“And” between values parts separate entries of the source, which are not always exact repeats. Equal entries are not always repeated. Records with an inconclusive call do not appear. The source made the active and inactive calls.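 The calls were made as follows, unless noted: active = normalized viability below 100% at a tested concentration; inactive = the rest.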

Key:
[1] = test system: Aerobactin synthetase IucA (Klebsiella pneumoniae); experiment: inhibition of K. pneumoniae IucA enzyme – biochemical, Tocris library, absorbance (AID 1345561; call rule not given here;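 also: 100% = enzyme without compound and 0% = no enzyme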); settings: purified IucA enzyme assay, absorbance (OD) read-out; stronger effect = lower value;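 tested at 8 µM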
[2] = viability loss in pontine glioma line – cell-based, SU-DIPG-XIII, MIPE4.0, CellTiter-Glo, qHTS, dose response (AID 1347061; cut-off not given, nearly all actives have AC50 up to about 37 µM;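 also: cells exposed to compound for 48 hours before readout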); settings: CellTiter-Glo ATP luminescence
[3] = viability loss in pontine glioma line – cell-based, JHH-DIPG-1, MIPE4.0, CellTiter-Glo, qHTS, dose response (AID 1347062; cut-off not given, nearly all actives have AC50 up to about 27 µM); settings: JHH-DIPG-1 viability, CellTiter-Glo ATP luminescence
[4] = viability loss with induced miR-34 in A549 – imaging, A549 dox-inducible miR-34, nuclei and caspase counts, primary screen (AID 1347080;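 active = compounds whose cell count with miR-34 switched on is under 0.7 times the count with it off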); settings: A549 miR-34 inducible, Hoechst nuclei count, 48 h
[5] = compounds altering HSF1 focus formation in cells – imaging, Selleck Cancer Library (AID 1347162; in the data active = plate-normalised HSF1 focus index below about 0.46); settings: human cells, HSF1 nuclear foci imaging, at 10 µM; SSMD: measured here: HSF1 foci SSMD mean; cell count: measured here: cell number; plate-normalised HSF1 focus index: stronger effect = lower value
[6] = drug combination growth inhibition, ovarian cancer – cell-based, oncology-focused library, rucaparib conditional, profiling panel (AID 1508598); settings: patient-derived ovarian cancer cells, CellTiter-Glo viability, 144 h, stronger effect = lower value
[7] = galactose survival enhancers in mitochondrial complex I cybrids – cell-based, galactose medium, ATP luminescence, primary screen (AID 1645843;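 active = z-score of at least 1.8 in each of two replicates, scored against plate mean and spread of sample wells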;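 also: positive z means more ATP and so rescue of galactose-driven cybrid death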); settings: complex I mutant cybrid cells, 72 h, stronger effect = higher value
[8] = MELAS cybrid and Rieske KO viability enhancers – cell-based, MELAS cybrids, Rieske KO mouse fibroblasts, CellTiter-Glo, primary screen (AID 1508586;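 active = mean z-score across replicates of 1.96 or higher in either the MELAS or the Rieske mutant cell line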;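 also: z relative to plate mean and SD of compound and empty wells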); settings: low glucose
[9] = stronger effect = lower value, cell number ratio, induced over uninduced
[10] = measured here: relative caspase fold change +Dox/-Dox
[11] = measured here: total cells with miR-34 induction, stronger effect = lower value
[12] = measured here: total cells without miR-34 induction
[13] = at 0.000305 µM, OCI-C5x cells, with rucaparib 10 µM, 100% = cells with rucaparib alone
[14] = at 0.000305 µM, OCI-C5x cells, without rucaparib
[15] = at 0.000305 µM, OCI-P5x cells, with rucaparib 20 µM, 100% = cells with rucaparib alone
[16] = at 0.000305 µM, OCI-P5x cells, without rucaparib
[17] = at 0.00122 µM, OCI-C5x cells, with rucaparib 10 µM, 100% = cells with rucaparib alone
[18] = at 0.00122 µM, OCI-C5x cells, without rucaparib
[19] = at 0.00122 µM, OCI-P5x cells, with rucaparib 20 µM, 100% = cells with rucaparib alone
[20] = at 0.00122 µM, OCI-P5x cells, without rucaparib
[21] = at 0.00488 µM, OCI-C5x cells, with rucaparib 10 µM, 100% = cells with rucaparib alone
[22] = at 0.00488 µM, OCI-C5x cells, without rucaparib
[23] = at 0.00488 µM, OCI-P5x cells, with rucaparib 20 µM, 100% = cells with rucaparib alone
[24] = at 0.00488 µM, OCI-P5x cells, without rucaparib
[25] = at 0.0195 µM, OCI-C5x cells, with rucaparib 10 µM, 100% = cells with rucaparib alone
[26] = at 0.0195 µM, OCI-C5x cells, without rucaparib
[27] = at 0.0195 µM, OCI-P5x cells, with rucaparib 20 µM, 100% = cells with rucaparib alone
[28] = at 0.0195 µM, OCI-P5x cells, without rucaparib
[29] = at 0.0781 µM, OCI-C5x cells, with rucaparib 10 µM, 100% = cells with rucaparib alone
[30] = at 0.0781 µM, OCI-C5x cells, without rucaparib
[31] = at 0.0781 µM, OCI-P5x cells, with rucaparib 20 µM, 100% = cells with rucaparib alone
[32] = at 0.0781 µM, OCI-P5x cells, without rucaparib
[33] = at 0.313 µM, OCI-C5x cells, with rucaparib 10 µM, 100% = cells with rucaparib alone
[34] = at 0.313 µM, OCI-C5x cells, without rucaparib
[35] = at 0.313 µM, OCI-P5x cells, with rucaparib 20 µM, 100% = cells with rucaparib alone
[36] = at 0.313 µM, OCI-P5x cells, without rucaparib
[37] = at 1.25 µM, OCI-C5x cells, with rucaparib 10 µM, 100% = cells with rucaparib alone
[38] = at 1.25 µM, OCI-C5x cells, without rucaparib
[39] = at 1.25 µM, OCI-P5x cells, with rucaparib 20 µM, 100% = cells with rucaparib alone
[40] = at 1.25 µM, OCI-P5x cells, without rucaparib
[41] = at 5 µM, OCI-C5x cells, with rucaparib 10 µM, 100% = cells with rucaparib alone
[42] = at 5 µM, OCI-C5x cells, without rucaparib
[43] = at 5 µM, OCI-P5x cells, with rucaparib 20 µM, 100% = cells with rucaparib alone
[44] = at 5 µM, OCI-P5x cells, without rucaparib

C[C@H](NC(=O)Cc1cc(F)cc(F)c1)C(=O)N[C@H](C(=O)OC(C)(C)C)c1ccccc1
6880: cell count [5]
8840: cell count [4, 12]
1.67: fold change [4, 10]
inactive: remaining activity [1] 99.3% | outcome [2] | outcome [3] | fold change [4, 9] 0.918 | plate-normalised HSF1 focus index [5] 1.11 | viability [6, 13] 103% | viability [6, 14] 116% | viability [6, 15] 110% | viability [6, 16] 111% | viability [6, 17] 103% | viability [6, 18] 117% | viability [6, 19] 109% | viability [6, 20] 107% | viability [6, 21] 108% | viability [6, 22] 126% | viability [6, 23] 106% | viability [6, 24] 111% | viability [6, 25] 103% | viability [6, 26] 119% | viability [6, 27] 110% | viability [6, 28] 102% | viability [6, 29] 115% | viability [6, 30] 117% | viability [6, 31] 107% | viability [6, 32] 101% | viability [6, 33] 106% | viability [6, 34] 125% | viability [6, 35] 102% | viability [6, 37] 116% | viability [6, 38] 117% | viability [6, 41] 120% | viability [6, 42] 120% | z-score [7] 0.56
active: viability [6, 36] 99% | viability [6, 39] 84.1% | viability [6, 40] 85.6% | viability [6, 43] 75.1% | viability [6, 44] 78.3%
8110: cell count [4, 11]
2.12: SSMD [5]

O=C(O)Cc1cccc(OCCCN(Cc2cccc(C(F)(F)F)c2Cl)CC(c2ccccc2)c2ccccc2)c1
active: viability [6, 20] 95.8% | viability [6, 35] 93.8% | viability [6, 36] 96.5% | viability [6, 39] 96.5% | viability [6, 40] 92.3% | viability [6, 41] 92.1% | viability [6, 43] 43.4% | viability [6, 44] 87.5%
0.748 and 1.3: fold change [4, 10]
8580 and 2370: cell count [4, 12]
7570 and 3160: cell count [4, 11]
inactive: remaining activity [1] 110% | outcome [3] | fold change [4, 9] 0.882 and 1.33 | plate-normalised HSF1 focus index [5] 1.02 | z-score ([8]; MELAS cybrid survival, CellTiter-Glo 48 h, stronger effect = higher value) -0.168 | viability [6, 13] 118% | viability [6, 14] 117% | viability [6, 15] 107% | viability [6, 16] 111% | viability [6, 17] 118% | viability [6, 18] 129% | viability [6, 19] 108% | viability [6, 21] 115% | viability [6, 22] 125% | viability [6, 23] 106% | viability [6, 24] 108% | viability [6, 25] 113% | viability [6, 26] 125% | viability [6, 27] 101% | viability [6, 28] 105% | viability [6, 29] 114% | viability [6, 30] 123% | viability [6, 31] 109% | viability [6, 32] 103% | viability [6, 33] 114% | viability [6, 34] 119% | viability [6, 37] 111% | viability [6, 38] 114% | viability [6, 42] 100% | z-score [7] -0.7
6290: cell count [5]
0.414: SSMD [5]
-0.731: z-score ([8]; Rieske KO mouse fibroblast survival, CellTiter-Glo 72 h)
